hgDAF-12 ag – agonists of H. glycines DAF-12 nuclear receptor. actives 1.8% (n = 370,000). activation, % at 6.8 µM. HEK293 GAL4-hgDAF12 UAS-luciferase reporter, agonist luminescence; normalized to butyrate control;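 active = activation above a cutoff set at the mean of all screened compounds plus 3 SD, cut at about 10% in these data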;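 also: 0% = DMSO wells and 100% = sodium butyrate wells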
ssDAF-12 act – activators of S. stercoralis DAF-12 nuclear receptor. HEK293 ssDAF-12/GRIP1 lit1-tk-luc reporter, luminescence; % of 3 µM dafachronic acid response. activation, % at 6.8 µM. actives 1% (n = 370,000). AID 652126;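 active = activation above the mean over all tested compounds plus 3 SD, cut at about 0.9% in these data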;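 also: 0% = DMSO-only wells and 100% = 3 µM delta7-dafachronic acid wells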
DAX1 inh-1 – inhibitors of human orphan nuclear receptor DAX1 (NR0B1); P51843; HEK293 Gal4-DAX1 luciferase reporter, luminescence; inhibition, % at 6.75 µM; actives 0.99% (n = 340,000); AID 504766;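 active = inhibition above the mean over all tested compounds plus 3 SD, cut at about 4.2% in these data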;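 also: 0% = DAX1-transfected cells with DMSO and 100% = empty-vector control cells with DMSO; inhibition shows as a rise in luminescence from relieved DAX1 repression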
DAX1 inh-2 – DAX1 (NR0B1) inhibition, primary screen. HEK293T StAR-luciferase reporter, SF-1/DAX-1 repression relief. inhibition, % at 6.8 µM. actives 1.1% (n = 370,000). AID 652010;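 active = inhibition above the mean over all tested compounds plus 3 SD, cut at about 3.6% in these data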;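 also: 0% = DAX-1 cells with DMSO and 100% = cells lacking DAX-1 with DMSO; higher inhibition means more luminescence from relief of DAX-1 repression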
hcDAF-12 act – activates DAF-12 receptor from parasite H. contortus; HEK293 hcDAF-12 lit1-tk-luc reporter, luminescence; 0% DMSO, 100% Δ7-dafachronic acid; actives 1.4% (n = 370,000); activation, % at 6.8 µM;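 active = activation above the mean of all tested compounds plus 3 SD, cut at about 5.5% in these data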;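 also: 100% = response to 3 µM Δ7-dafachronic acid high control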
DAX1 conf – NR0B1 (human) inhibition, confirmation | shares compounds with DAX1 inh-2 | HEK293T StAR-promoter luciferase reporter, SF-1/DAX-1 repression | inhibition, % at 6.8 µM | actives 87% (n = 2,400);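 active = inhibition above the average of every tested compound plus 3 SD, cut at about 3.8% in these data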;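 also: 0% = DAX-1 cells with DMSO and 100% = no DAX-1 control cells with DMSO; active compounds raise luminescence by relieving repression of the StAR reporter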
SF1 AF2mut Luc – nonselective inhibitor or artifact in SF-1 mutant DAX1 counter-screen; shares compounds with DAX1 inh-2; HEK293 StAR-luciferase, SF-1 AF2 mutant, luminescence; inhibition, % at 6.8 µM; actives 78% (n = 2,400); AID 652136;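 active = inhibition above the mean of all tested compounds plus 3 SD, cut at about 3% in these data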;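 also: 0% = DAX-1 transfected cells with DMSO and 100% = cells without DAX-1 with DMSO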
LXRb hcDAF ctr – activates human LXR-beta, counter-screen for hcDAF-12 agonists. 3,400 tested, under 10 active. shares compounds with hcDAF-12 act. HEK293 Gal4-LXR tk-luc reporter, luminescence, 24 h; normalized: DMSO 0%, positive control 100%. activation, % at 6.8 µM;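 active = mean percent activation of the reporter above a cutoff set as the average over tested compounds plus their standard deviation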
Target sequence (P55055 whole entry, looked up, the tested form may be a part): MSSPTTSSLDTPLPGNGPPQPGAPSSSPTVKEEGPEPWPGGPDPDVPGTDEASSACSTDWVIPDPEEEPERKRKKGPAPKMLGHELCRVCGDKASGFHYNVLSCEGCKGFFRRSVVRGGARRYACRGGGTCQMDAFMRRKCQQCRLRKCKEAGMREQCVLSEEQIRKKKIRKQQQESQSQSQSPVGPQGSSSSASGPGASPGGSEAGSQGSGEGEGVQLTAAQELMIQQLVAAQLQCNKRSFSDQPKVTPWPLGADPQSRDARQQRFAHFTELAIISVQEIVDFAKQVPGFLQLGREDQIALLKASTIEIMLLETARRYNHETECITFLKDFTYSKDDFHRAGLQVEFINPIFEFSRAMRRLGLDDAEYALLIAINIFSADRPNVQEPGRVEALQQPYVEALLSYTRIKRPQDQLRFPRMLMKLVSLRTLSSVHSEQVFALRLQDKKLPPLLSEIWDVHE
hcDAF12 conf – hcDAF-12 agonism, confirmation assay. actives 61% (n = 3,400). activation, % at 6.8 µM. HEK293 hcDAF-12 lit1-tk-luc reporter, luminescence; % of Δ7-dafachronic acid response. shares compounds with hcDAF-12 act;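 active = mean activation across triplicate tests above the threshold derived from the earlier primary screen, cut at about 5.5% in these data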;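 also: 0% = DMSO only wells and 100% = 3 µM Δ7-dafachronic acid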
hgDAF12 conf – hgDAF-12 agonism, confirmation assay | actives 80% (n = 3,300) | AID 743050 | activation, % at 6.8 µM | HEK293 GAL4-hgDAF12 luciferase reporter, agonist mode; percent of butyrate response | shares compounds with hgDAF-12 ag;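 active = mean activation over triplicate wells above the hit cutoff derived from the earlier primary screen, cut at about 11% in these data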;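 also: 0% = DMSO low control and 100% = 2 mM sodium butyrate high control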
LXRb DAF12 ctr – counter-screen for DAF-12 agonists: agonists of human LXR-beta; shares compounds with hgDAF-12 ag; HEK293 Gal4-LXR luciferase reporter, 24 h; activation, % at 6.8 µM; 3,300 tested, under 10 active;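 active = mean activation of the triplicate above a set limit carried over from the primary screen, none filed active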
Starred values were filed as active, the others as inactive; / = no result given. A selection: hits, their analogues and other compounds. The true share with any hit is near 4.1%.

SMILES	hgDAF-12 ag	ssDAF-12 act	DAX1 inh-1	DAX1 inh-2	hcDAF-12 act	DAX1 conf	SF1 AF2mut Luc	hgDAF12 conf	LXRb DAF12 ctr	others
COc1ccc(OC)c(-c2cc(C(=O)NCCCn3ccnc3)no2)c1	-1	-2	-1	-1	-1	/	/	/	/
CC(=O)O[C@H]1C=C[C@@H](C#Cc2ccc(C(C)(C)C)cc2)O[C@@H]1COC(=O)Nc1ccccc1	0	0	/	-1	0	/	/	/	/
O=C(OCc1nc2ccccc2s1)c1ccccc1O	6	0	0	4	3	/	/	/	/
Nc1ccn([C@@H]2O[C@H](CNCc3cccc(OC4CCCC4)c3)[C@@H](O)[C@H]2O)c(=O)n1	-1	-1	1	0	0	/	/	/	/
O=C(CCCc1ccccc1)Nc1ccc2c(c1)OCCO2	22*	1	1	6.1*	8.2*	9.0*	4.9*	15*	1	LXRb hcDAF ctr=1;hcDAF12 conf=9.1*
CN(C)c1ccc(-c2nnc(-c3cccs3)o2)cc1	20*	1	4.4*	5.8*	5	15*	5.9*	17*	1
CCN1CCN(c2ccc(NC(=O)c3ccco3)cc2)CC1	14*	-1	1	8.0*	4	4.9*	5.4*	13*	0
O=C(CN1C(=O)NC2(CCCCCC2)C1=O)Nc1ccccc1[N+](=O)[O-]	-2	-1	1	0	2	/	/	/	/
CCC1CCc2c([nH]c3ccccc3c2=O)O1 (configuration not stated)	0	0	4	0	0	/	/	/	/
Cc1ccc2nc(/C=C/c3cccc(F)c3)ccc2c1	21*	2.8*	2	5.1*	8.3*	10*	5.1*	20*	1	LXRb hcDAF ctr=2;hcDAF12 conf=8.7*
Fc1ccccc1SCc1nnc(-c2ccccc2Br)o1	14*	0	0	6.5*	5	16*	7.3*	20*	1
Cc1ccc(Nc2ncnc3nc[nH]c23)cc1Cl	14*	0	4	6.4*	0	8.1*	5.5*	14*	1
Nc1nc(-c2ccc(-c3ccccc3)cc2)cs1	19*	0	1	6.3*	5	10*	6.8*	20*	1
Cc1ccnc(NC(=O)C2CC(=O)N(c3ccc4c(c3)OCCO4)C2)c1 (configuration not stated)	15*	0	1	12*	4	12*	6.2*	16*	1
Cc1ccc2nc(-c3ccc(NC(=O)CSc4nc(N)cc(=O)[nH]4)cc3)sc2c1	25*	0	4.5*	4.8*	3	7.3*	4.0*	18*	1
CN(C)CCCNc1nc2cc(-c3ccsc3)sc2c(=O)n1C	1	-1	/	2	-2	/	/	/	/
CCOC(=O)C1(C)CCCCN1C(=O)c1ccoc1 (configuration not stated)	8	-1	/	1	-1	/	/	/	/
COC(=O)c1cc2c(c3c4cc(C#N)ccc4n(S(=O)(=O)c4ccc(C)cc4)c13)C(=O)N(C)C2	1	0	/	-1	1	/	/	/	/
O=C(N=C1N(CC2CC2)CC2(C=C3CCCCC3n3c(=O)n(-c4ccccc4)c(=O)n32)N1C(=O)OCc1ccccc1)c1ccccc1 (configuration not stated)	1	-1	/	0	-2	/	/	/	/
O=C(CSc1nnc(-c2ccncc2)o1)Nc1ccccc1Cl	5	-1	0	1	0	/	/	/	/
Fc1ccc(Nc2ccc3ccccc3n2)c(F)c1	15*	1.0*	-2	9.7*	9.8*	14*	9.4*	20*	1	LXRb hcDAF ctr=2;hcDAF12 conf=9.4*
CCCCc1nc(C(N)=O)c2[nH]c(=O)n(-c3ccc(OCC)cc3)c2n1	/	/	-1	/	/	/	/	/	/
CN(C(=O)CNC(=O)c1ccccc1OCC(=O)Nc1ccc(I)cc1)c1ccccc1	-2	-2	/	-2	-2	/	/	/	/
Cc1ccc(NC(=O)NNC(=O)CSC2CCc3ccccc32)c(C)c1 (configuration not stated)	-1	0	/	2	2	/	/	/	/
COc1ccc(C(=O)Nc2nnc(SCC(=O)Nc3ccc(NC(C)=O)cc3)s2)c(OC)c1	14*	1	9.3*	13*	8.7*	14*	7.2*	19*	1	LXRb hcDAF ctr=1;hcDAF12 conf=7.6*
SMILES	hgDAF-12 ag	ssDAF-12 act	DAX1 inh-1	DAX1 inh-2	hcDAF-12 act	DAX1 conf	SF1 AF2mut Luc	hgDAF12 conf	LXRb DAF12 ctr	others
C(=N\Nc1nc2ccccc2s1)/c1ccc2c(c1)OCO2	17*	4.5*	2	8.2*	17*	19*	12*	24*	1	LXRb hcDAF ctr=2;hcDAF12 conf=9.6*
CCC(C)c1ccc(NC(=O)c2cccs2)cc1 (configuration not stated)	19*	1.7*	0	7.2*	8.2*	19*	6.4*	20*	1	LXRb hcDAF ctr=2;hcDAF12 conf=7.8*
O=C(Nc1ccccc1)c1ccc(-c2ccc(F)cc2)s1	13*	1.0*	2	7.1*	5	11*	7.0*	18*	1
CCCCOc1ccc(/C=C/C(=O)NCCc2nc3ccccc3[nH]2)cc1	-1	-2	-1	-1	-3	/	/	/	/
CC(C)c1nnc(NC(=O)c2ccc3c(c2)OCO3)s1	15*	0	4	4.9*	9.6*	12*	2	7	1	LXRb hcDAF ctr=1;hcDAF12 conf=4
CC1=Nc2ccccc2N=C(N)C1c1ccccc1 (configuration not stated)	18*	1.5*	1	5.1*	7.4*	3.7*	4.3*	13*	0	LXRb hcDAF ctr=0;hcDAF12 conf=3
COc1ccc(OC)c(NC(=O)COC(=O)CCc2ccc(S(=O)(=O)N3CCOCC3)cc2)c1	-3	-1	-1	0	1	/	/	/	/
Cc1ccc(-n2nc(CC#N)c(C#N)c2N)cc1	2	0	1	0	2	/	/	/	/

Compound activity (PubChem)
